This note sets out measurements from PubChem BioAssay AID588342 (National Center for Advancing Translational Sciences (NCATS), 2011).

Each structure is given as a SMILES string. Among all 360,000 compounds or so, about 25,000 (6.9%) were called active. Not shown: some 9% with an inconclusive outcome. Many of the other results were omitted from the sample, so actives are more common in it than they were. Values without a mark were called inactive. Calls follow the shape of the dose curve; as a rule, active = well fitted inhibition curve with a large enough effect; inconclusive = small, poorly fitted or top-dose-only effect; inactive = flat fitted curve, though single readings scatter.
Potency is read from the fitted curve at half-maximal effect.

The target of the assay is Luciferin 4-monooxygenase (Photinus pyralis) (UniProt P08659). Kind of assay: qHTS profiling assay for firefly luciferase inhibitor/activator using purifed enzyme and Km concentrations of substrates (counterscreen for miR-21 project). Also: nearly all actives have a fitted effect of over 55% in size.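 As to activity change, negative = inhibition: plate controls were vehicle for no effect and reference inhibitor for full effect.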 The conditions noted are these: purified FLuc, luminescence inhibition; series mostly up to 57.5 µM; activity change, negative = inhibition: at the top concentration. In short, it runs like this: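 Purified P. pyralis luciferase, 10 nM final, with Km-level 10 uM D-luciferin and 10 uM ATP in 50 mM Tris acetate pH 7.5, 10 mM Mg acetate, 0.01% Tween-20, 0.05% BSA; 6-point qHTS titration about 60 µM downward; luminescence read.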
Chain of Luciferin 4-monooxygenase (Photinus pyralis) (P08659 whole entry, looked up): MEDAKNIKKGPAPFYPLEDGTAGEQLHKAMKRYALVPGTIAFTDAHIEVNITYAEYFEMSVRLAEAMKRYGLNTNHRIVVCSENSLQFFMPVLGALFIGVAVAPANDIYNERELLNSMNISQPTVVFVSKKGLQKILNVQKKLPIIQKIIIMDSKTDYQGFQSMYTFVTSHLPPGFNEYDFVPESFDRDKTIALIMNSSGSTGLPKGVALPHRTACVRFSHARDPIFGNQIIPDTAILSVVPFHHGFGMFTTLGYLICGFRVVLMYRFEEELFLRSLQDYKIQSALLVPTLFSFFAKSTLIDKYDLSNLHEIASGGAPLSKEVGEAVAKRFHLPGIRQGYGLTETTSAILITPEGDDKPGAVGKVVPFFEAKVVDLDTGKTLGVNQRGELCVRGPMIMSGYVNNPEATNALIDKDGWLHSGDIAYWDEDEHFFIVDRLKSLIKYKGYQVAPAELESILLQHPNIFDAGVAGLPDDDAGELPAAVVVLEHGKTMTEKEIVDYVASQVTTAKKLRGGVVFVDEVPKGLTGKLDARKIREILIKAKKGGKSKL
For the compound `CCOC(=O)c1ccc(NC(=O)c2c(NCc3cccc(OC)c3)sc3c2CCC3)cc1`, the “activity change, negative = inhibition” value is 0.213%.
Turning to `CNC(=O)COC(=O)c1cc(-c2ccc(OC)cc2)nc2ccccc12`, the Potency is 5.36 µM (active).
`COc1ccc(-c2nn(-c3ccccc3)cc2/C=C2/SC(=S)N(CCCC(=O)O)C2=O)c(C)c1`: the “activity change, negative = inhibition” value is -4.65%.
`Cc1ccc(CSc2nc(-c3ccccc3)c(C#N)c(=O)[nH]2)cc1`: the “activity change, negative = inhibition” value was -1.34%.
In the case of `CCOC(=O)C1=C(c2ccccc2)N=C2SCC(=O)N2C1c1ccc(O)c(OC)c1` (configuration not stated), the “activity change, negative = inhibition” value is -1.7%.
`O=S(=O)(Nc1ccccc1Br)c1cccs1`: the “activity change, negative = inhibition” value is -2.09%.
Take `COc1ccc(Nc2nc(-c3ccccc3)cs2)cc1`: the Potency is 0.601 µM (active).
Regarding `COc1cccc(/C=C/c2ccc3ccccc3n2)c1OC(C)=O`, the Potency was 5.36 µM (active).
The same measure, in the same setting: next, `O=C1c2ccccc2C(=O)N1CCOc1ccc(F)cc1`: 13.5 µM (active).
For the compound `CC1=NN(C(=O)CCCc2ccccc2)C(O)(C(F)(F)F)C1` (configuration not stated), the “activity change, negative = inhibition” value was 4.59%.
Take `CCN(CCCNC(=O)c1cc2c(=O)n(CC)c3ccccc3c2s1)Cc1ccccc1`: the “activity change, negative = inhibition” value is 6.98%.
As for `Cc1noc(C)c1COc1cccc(C(=O)Nc2cccnc2)c1`, the “activity change, negative = inhibition” value is -4.82%.
`COc1ccccc1CNC(=O)CCCCn1c(=O)c2ccccc2n(CC(=O)Nc2cc(Cl)ccc2C)c1=O`: the “activity change, negative = inhibition” value was 4.1%.
Same read-out and setting: then `COc1cc(NC(=O)CSc2nc3nc(C)c(Cc4ccc(C)cc4)c(C)n3n2)cc(OC)c1OC`, with -10.1%.
Turning to `O=C(CSCc1cnn(-c2ccccc2)c1-n1cccc1)NCc1ccc(Cl)cc1`, the “activity change, negative = inhibition” value was -4.45%.
As for `CCOc1ccccc1NC(=O)Cn1c(=O)n(Cc2ccco2)c(=O)c2sc3ccccc3c21`, the Potency result is “inactive”.
For the compound `COc1ccc(-c2onc(C)c2C)cc1S(=O)(=O)NCc1cccs1`, the “activity change, negative = inhibition” value was 2.14%.
In the case of `Cc1cc(=O)oc2cc(OCC(=O)Nc3nnc(C4CC4)s3)ccc12`, the “activity change, negative = inhibition” value is 1.19%.
Turning to `COC(=O)Cc1cc(=O)oc2c(C)c(O)ccc12`, the “activity change, negative = inhibition” value was 0.0059%.
As to `CCCc1nc2c(c(=O)c3ccccc3n2C)c(=O)n1C1CCCCCC1`, the “activity change, negative = inhibition” value was -1.97%.
Still for that read-out and setting: next, `CCCOc1ccc(C2c3c(-c4ccccc4O)n[nH]c3C(=O)N2Cc2cccnc2)cc1` (configuration not stated): -13.9%.
On to `O=C(O)c1ccc(Cn2c(SCc3ccc(F)cc3)nc3ccncc32)cc1`, for which the Potency is 16.9 µM (active).
As to `Cc1nc2ccc(S(=O)(=O)N(C)CC(=O)NC(C)c3ccccc3)cc2s1` (configuration not stated), the “activity change, negative = inhibition” value was 0.0818%.
Take `COc1ccc(NC(=S)N2N=CCC2c2ccccc2)cc1` (configuration not stated): the Potency is 4.78 µM (active).
For the compound `CC1CCCC(NC(=O)c2cc(-c3ccncc3)nc3ccccc23)C1C` (configuration not stated), the “activity change, negative = inhibition” value was 0.447%.
Consider `O=C(Nc1cccnc1)c1noc2c1CCCCC2`, for which the Potency is 7.57 µM (active).
As to `Cc1ccsc1C(=O)OCC(=O)Nc1cccc(F)c1`, the “activity change, negative = inhibition” value is -19.3%.
In the case of `CC(C(=O)N(C)CC(=O)Nc1ccccc1C(F)(F)F)N1C(=O)c2ccccc2C1=O` (configuration not stated), the “activity change, negative = inhibition” value was -1.6%.
Take `CCC1CCCCN1Cc1c(O)ccc2c(=O)c(Oc3ccccc3Cl)c(C(F)(F)F)oc12` (configuration not stated): the “activity change, negative = inhibition” value is 1.49%.
As for `O=C(NCc1cccnc1)c1nc(-c2cccs2)no1`, the “activity change, negative = inhibition” value was 3.45%.
Take `C/C(=C\C(=O)c1ccc(Br)cc1)N1CCCCC1`: the Potency was 15.1 µM (active).
Regarding `N/C(=N\OC(=O)CCC1CCCCC1)c1ccccn1`, the Potency was 0.536 µM (active).
As for `Nc1nc(SCCOc2ccccc2)n[nH]1`, the “activity change, negative = inhibition” value was 0.694%.
As to `CN(C(=O)CSc1nnc(Nc2ccccc2)s1)C1CCS(=O)(=O)C1` (configuration not stated), the Potency is 16.9 µM (active).
As to `Cc1ccc(CNS(=O)(=O)c2ccc(C(=O)N(C)C)s2)cc1`, the “activity change, negative = inhibition” value was -9.37%.
With `COc1cc2ccccc2cc1C(=O)N(CCN(C)C)c1nc2c(F)cccc2s1`, the “activity change, negative = inhibition” value was -0.155%.
On to `CCOc1ccc(CCNC(=O)c2cc3c(=O)n(C)c4ccccc4c3n2C)cc1`, for which the “activity change, negative = inhibition” value was 2.73%.
The same measure, in the same setting: next, `CCOc1ccc(NC(=O)CCC(=O)NNC(=O)NC2CCCCC2)cc1`: 1.41%; `Cc1nc(N2CCCCC2)sc1C=O`: 4.38%.
Consider `Cc1ccccc1OCCC(=O)OCC(=O)NCCc1ccc(S(N)(=O)=O)cc1`, for which the “activity change, negative = inhibition” value is 0.732%.
As to `COc1cccc(CN(C)C(=O)CC23CC4CC(CC(C4)C2)C3)c1OC`, the “activity change, negative = inhibition” value was -15%.
With `COc1ccc(CC(=O)Nc2ccc3c(c2)CCC3)cc1S(=O)(=O)N1CCOCC1`, the “activity change, negative = inhibition” value was -5.57%.
Still for that read-out and setting: then `CCCCCCC(=O)Nc1nc(C)c(-c2csc(Nc3cc(Cl)ccc3OC)n2)s1`, with 3.19%.
On the same count and under the same terms, next, `COc1cccc(C2=CC(=O)C[C@H](c3ccc(OC)c(OC)c3)C2)c1`: -2.01%.
As to `CCCSc1nc2[nH]ncc2c(=O)[nH]1`, the “activity change, negative = inhibition” value was -0.474%.
Take `COC(=O)c1ccc(C)c(NC(=O)C2CC(=O)N(C3CCCC(C)C3C)C2)c1` (configuration not stated): the “activity change, negative = inhibition” value was 2.82%.
As to `Cc1ccc2cc(/C=N/NC(=O)[C@@H]3CCCN3)c(Cl)nc2c1`, the “activity change, negative = inhibition” value was -3.8%.
Still for that read-out and setting: then `CN1/C(=C\C=C2\N=C(c3ccc(F)cc3)OC2=O)C(C)(C)c2ccccc21`, with -15.8%.
On to `CC(C)Cn1c(C2CC(=O)N(c3ccccc3Cl)C2)nc2ccccc21` (configuration not stated), for which the “activity change, negative = inhibition” value is -2.7%.
For the compound `CCOC(=O)c1cc(-c2ccc(OC)c(S(=O)(=O)Nc3ccc(OC)cc3OC)c2)on1`, the “activity change, negative = inhibition” value is -6.63%.
As for `COc1ccc(C(=O)Nc2nonc2-c2ccc(OC)c(OC)c2)cc1Cl`, the “activity change, negative = inhibition” value was -5.4%.
For `CS(=O)(=O)c1ccc2nc(NC(=O)C3C4C=CC(C4)C3C(=O)O)sc2c1` (configuration not stated), the “activity change, negative = inhibition” value is -2.44%.
